Assay results from PubChem BioAssay AID1259418 (Broad Institute, 2018).
Screen size: about 3,400 compounds; about 840 (25%) were called active. Another 11% or so got no clear call; they are omitted. These entries were drawn from the full list. Entries with a potency or affinity are not part of this list. Unmarked numbers belong to inactive results.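 The calls were made as follows: active = fitted half-maximal concentration of signal decrease at or below twice the sample's top tested concentration; inconclusive = flat curve between -70 and -30 percent, or poor fit; inactive = flat within 30 percent, signal rise, or potency above limit.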

Assay: inhibitors of Toxoplasma growth in IFN-γ-primed HeLa – cell-based, ME49Luc, luciferase, 72 h, dose response (AID 1259418)
Settings: T. gondii ME49Luc in IFN-y HeLa, stronger effect = lower value, -100% = high-dose IFN-γ control wells; at 19.5 µM unless noted

First: O=C(CCC1N=C2c3ccccc3N=C(SCc3ccccc3Cl)N2C1=O)NCc1ccco1 (stereo unspecified)
Second: Clc1ccc(CNc2nc(SCc3ccccc3Cl)nc3ccccc23)cc1
The max activity of the first is higher: 35.4% [at 10 µM] for the first, -19% [at 10 µM] for the second.

First: COc1ccc(NC(=O)Nc2ccc(-c3nc(-c4ccccc4)co3)cc2)c(OC)c1
Second: Cc1ccc(C)c(N2CCN(C(=O)CC3Nc4c5ccccc5nc(=S)n4C3=O)CC2)c1 (stereo unspecified)
The max activity of the first is lower: 53.6% [at 10 µM] for the first, 190% [at 10 µM] for the second.

First: CCOC(=O)c1ccc(NC(=O)Nc2ccc(-c3nc(-c4ccc(C)cc4C)co3)cc2)cc1
Second: CCCc1cc(C2CCCN2C(=O)c2cc(C(F)(F)F)nn2C)no1 (stereo unspecified)
The max activity of the first is higher: 15.1% [at 0.16 µM] for the first, 13.3% [at 0.16 µM] for the second.

Compared with CCOc1ccc(NC(=O)Nc2ccc(-c3nc(-c4ccccc4)co3)cc2)cc1, COc1cccc(N2CCN(C(=O)CC3Nc4c5ccccc5nc(=S)n4C3=O)CC2)c1 (stereo unspecified) is lower in max activity: 55.1% for the first, 50.6% for the second.

Going from O=C(CC(F)(F)F)N1C[C@@H]2[C@H](c3ccccc31)[C@H](CO)N2CC1CCOCC1 to O=C(CC1Nc2c3ccccc3nc(=S)n2C1=O)N1CCN(c2cccc(C(F)(F)F)c2)CC1 (stereo unspecified), the max activity rises from 54.6% to 105%.

O=C(CCC1Nc2c3ccccc3nc(=S)n2C1=O)N1CCN(c2ccccc2F)CC1 (stereo unspecified) showed a max activity of 35.9%.

Going from COc1ccc2c(c1)NC1(CCN(C(=O)c3ccc(Br)o3)CC1)c1cccn1-2 to Cc1ccc(Cl)cc1N1CCN(C(=O)CC2Nc3c4ccccc4nc(=S)n3C2=O)CC1 (stereo unspecified), the max activity rises from 8.21% [at 0.35 µM] to 25.8% [at 0.35 µM].

First: CC(C)(C)NC1=NCCNC12CCN(S(=O)(=O)c1ccc3c(c1)CCCC3)CC2
Second: Cc1oc(-c2cccc(Cl)c2)nc1CSc1nc2c(c(=O)[nH]1)CN(Cc1ccccc1)CC2
The max activity of the first is lower: -19.2% [at 0.35 µM] for the first, 20.2% [at 0.35 µM] for the second.

Work on Cc1cccc(-c2nc(Cn3nnc(-c4nc(-c5ccc(OC(F)(F)F)cc5)no4)c3C)c(C)o2)c1 yielded a max activity of -4.39% [at 0.35 µM].

First: Cc1oc(-c2ccccc2Cl)nc1Cn1c(=O)c2cccnc2n(-c2ccccc2)c1=O
Second: Clc1ccccc1CSc1nc(NCCc2ccccc2)c2ccccc2n1
The max activity of the first is lower: 6.15% [at 5 µM] for the first, 13.2% [at 5 µM] for the second.

COc1ccccc1CNC(=O)CCC1Nc2c3ccccc3nc(=S)n2C1=O (stereo unspecified) and Fc1ccccc1CSc1nc(NCc2ccco2)c2ccccc2n1 are the same in max activity: 15% [at 2.6 µM] for the first, 15% [at 2.6 µM] for the second.

For COc1ccc(CNc2nc(SCc3ccccc3F)nc3ccccc23)cc1, the max activity was 8.85% [at 0.68 µM].
